KCNQ2 block: KCNQ2 (rat) channel inhibition; 1.1% of 310,000 active; B-score at 10 µM; CHO-K1 KCNQ2, FluxOR thallium flux, 20 min; stronger effect = lower value; O88943;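 active means fluorescence ratio B-score at most minus 3 library SDs, with starting brightness B-score within 2 library SDs, cut at about -5.5 in these data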
Target sequence (O88943 whole entry, looked up): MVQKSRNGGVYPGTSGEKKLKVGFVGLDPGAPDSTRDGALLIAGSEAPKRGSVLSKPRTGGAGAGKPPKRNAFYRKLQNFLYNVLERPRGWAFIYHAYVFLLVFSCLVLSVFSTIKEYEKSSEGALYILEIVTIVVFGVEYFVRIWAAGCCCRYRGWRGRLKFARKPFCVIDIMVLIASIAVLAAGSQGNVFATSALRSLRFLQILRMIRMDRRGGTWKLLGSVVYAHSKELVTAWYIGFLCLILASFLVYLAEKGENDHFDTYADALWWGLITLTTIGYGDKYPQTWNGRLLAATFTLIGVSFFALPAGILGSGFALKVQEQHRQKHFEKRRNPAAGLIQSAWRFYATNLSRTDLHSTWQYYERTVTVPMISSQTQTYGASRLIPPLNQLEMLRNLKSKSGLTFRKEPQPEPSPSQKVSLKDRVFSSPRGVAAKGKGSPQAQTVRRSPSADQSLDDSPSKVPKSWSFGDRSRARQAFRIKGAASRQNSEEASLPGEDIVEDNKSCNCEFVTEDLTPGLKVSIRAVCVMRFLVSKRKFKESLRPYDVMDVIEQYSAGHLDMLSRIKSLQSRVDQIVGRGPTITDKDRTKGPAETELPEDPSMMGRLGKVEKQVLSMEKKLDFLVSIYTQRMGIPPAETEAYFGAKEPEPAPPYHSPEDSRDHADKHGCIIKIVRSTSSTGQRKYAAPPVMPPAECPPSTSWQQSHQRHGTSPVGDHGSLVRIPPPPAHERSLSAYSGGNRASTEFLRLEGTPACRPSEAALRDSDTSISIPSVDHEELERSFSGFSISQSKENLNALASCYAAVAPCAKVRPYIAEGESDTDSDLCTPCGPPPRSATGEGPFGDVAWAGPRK
KCNQ2 pot: potentiators of rat KCNQ2 potassium channel; O88943; 0.54% of 310,000 active; AID 2239; B-score at 10 µM; CHO-K1 KCNQ2, FluxOR thallium flux fluorescence; stronger effect = higher value;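 active means fluorescence ratio B-score at least 3 SD of library B-scores, with initial fluorescence B-score within 3 of them, cut at about 5.3 in these data; same plate scores as AID 2156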;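 further: B-score of peak minus minimum over baseline fluorescence ratio after K+ and Tl+ stimulus; positive B-score means potentiation of KCNQ2 with more thallium influx and brighter signal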
Starred values were filed as active, the others as inactive. Most compounds without a hit are left out; they make up all but 1.6% or so of the library.

Screening CC1N(C(=O)N(C)C)CCN1S(=O)(=O)c1ccccc1 (centres undefined) returned KCNQ2 block inactive and KCNQ2 pot 0.24.
For COC(=O)Cc1ccc(N(Cc2ccccc2F)S(=O)(=O)c2ccc(C)cc2)cc1 the results were KCNQ2 block -6.6* and KCNQ2 pot -6.6.
Screening CC(C)C(CCNC1CCN(C)CC1)c1ccc(Cl)cc1 (centres undefined) returned KCNQ2 block inactive.
Cc1ccc(CN2CCN(Cc3ccc4cc(F)ccc4n3)CC2CCO)o1 (centres undefined) was read as KCNQ2 block inactive.
`COC(=O)c1sc(NC(=O)C2c3ccccc3Oc3ccccc32)c(C(=O)OC)c1C` gave KCNQ2 block inactive.
For Cc1[nH]n(-c2ncc(-c3ccccc3)s2)c(=O)c1C(c1ccc(Cl)cc1)C(C#N)C#N (centres undefined) the results were KCNQ2 block -7.2* and KCNQ2 pot -7.2.
CCc1ccc(C(=O)COC(=O)[C@@H](NC(N)=O)[C@@H](C)CC)cc1 was read as KCNQ2 block inactive.
Screening CN1CCN(c2ccc(S(=O)(=O)N3CCOCC3)cc2)CC1 returned KCNQ2 block inactive.
Screening O=C(COC(=O)/C=C/c1ccc(OC(F)F)cc1)Nc1ccc(N2CCOCC2)cc1 returned KCNQ2 block inactive.
`Cc1ccc(C)c(NC(=O)CSc2nnc(C3CCCCC3)o2)c1` gave KCNQ2 block inactive and KCNQ2 pot 0.61.
`CCn1nc(C)c(NC(=O)CC23CC4CC(CC(C4)C2)C3)c1C` gave KCNQ2 block inactive and KCNQ2 pot 21*.
For Cc1ccc2c(c1)C1CN(C)CCC1N2CC(=O)N(C)c1ccccc1 (centres undefined) the results were KCNQ2 block inactive and KCNQ2 pot 5.6*.
Screening CCOC(=O)c1c(S(=O)(=O)N2CCN(c3ccc(F)cc3)CC2)c(C)n(C)c1C returned KCNQ2 block inactive.
For CC(C)NC(=O)C(c1ccc(F)cc1)N(C(=O)CCC(=O)Nc1ccccn1)c1cccc(F)c1 (centres undefined) the results were KCNQ2 block inactive.
Cc1cc(C)c(C)c(S(=O)(=O)NC2CCN(Cc3ccccc3)CC2)c1C was read as KCNQ2 block inactive.
`Cc1cc(NC(=O)CN2C(=O)NC3(CCCCCC3)C2=O)no1` gave KCNQ2 block inactive.
Screening O=C(Nc1ccccc1)/C(=C/c1cccc(Br)c1)NC(=O)c1ccco1 returned KCNQ2 block inactive and KCNQ2 pot 0.02.
For COc1ccc(C(=O)C(O)C(c2ccc(C)cc2)N2CCOCC2)cc1OC (centres undefined) the results were KCNQ2 block inactive.
`Cc1ccc(NC(=S)NC(=O)c2ccc(-c3ccc(Cl)cc3)o2)c(O)c1` gave KCNQ2 block inactive and KCNQ2 pot 1.1.
COc1ccc(Cc2c(C)nc(N)nc2Cl)cc1 was read as KCNQ2 block inactive and KCNQ2 pot 1.2.
Screening CC[n+]1c(/C=C/c2ccc(OC(C)=O)c(OC)c2)ccc2ccccc21 returned KCNQ2 block inactive.
CN1CCN(CC(O)Cn2c3ccccc3c3ccccc32)CC1 (centres undefined) was read as KCNQ2 block inactive.
CC(C)n1nc(C(=O)Nc2ccccc2N2CCOCC2)c2ccccc2c1=O was read as KCNQ2 block inactive.
Screening COc1ccc(-c2csc3ncnc(N4CCN(c5cccc(Cl)c5)CC4)c23)cc1 returned KCNQ2 block -6.1* and KCNQ2 pot -6.1.
Screening COc1ccccc1CNC(=O)CCC(=O)N1CC(C)Sc2ccccc21 (centres undefined) returned KCNQ2 block -6.3* and KCNQ2 pot -6.3.
Cc1c(C(=O)N(C)Cc2cccc(F)c2)oc2c(Cl)cccc12 was read as KCNQ2 block -7.7* and KCNQ2 pot -7.7.
COc1ccc(NC(=O)/C(Cl)=C(/Cl)S(=O)(=O)Cc2ccc(C)cc2)cn1 was read as KCNQ2 block inactive and KCNQ2 pot 5.4*.
`COc1cc(/C=C(/C(=O)c2cccs2)c2nc3ccccc3[nH]2)ccc1O` gave KCNQ2 block -7.6* and KCNQ2 pot -7.6.
O=C(CSc1nnc(-c2ccncc2)n1Cc1ccccc1)NC1CCCc2ccccc21 (centres undefined) was read as KCNQ2 block -5.8* and KCNQ2 pot -5.8.
Screening O=Nc1c(O)n(Cc2cccc(Cl)c2)c2ccccc12 returned KCNQ2 block inactive.
`COc1ccc(CNC(=O)COC(=O)CC2CCCC2)cc1` gave KCNQ2 block inactive.
O=C(Nc1scc(-c2ccccc2)c1C(=O)O)c1ccccc1F was read as KCNQ2 block inactive.
`CN(c1ccccc1)S(=O)(=O)c1cccc(C(=O)OCC(=O)NCc2ccco2)c1` gave KCNQ2 block inactive and KCNQ2 pot 1.3.
For CC1(C)CN(c2cccc(Br)c2)C1=O the results were KCNQ2 block inactive and KCNQ2 pot 0.75.
`CC(C)[C@H](NC(=O)c1ccccc1)C(=O)OCC(=O)N1CCN(C(=O)c2ccco2)CC1` gave KCNQ2 block inactive.
`CCN1CCN(S(=O)(=O)c2ccc(Cl)c(C(=O)Nc3ccccc3N3CCCCC3)c2)CC1` gave KCNQ2 block -5.6* and KCNQ2 pot -5.6.
`CCCCNc1c(-c2cccc(-c3ccc(OC)cc3)c2)nc2ccc(C)cn12` gave KCNQ2 block -6.1* and KCNQ2 pot -6.1.
`COCCCN(C(=O)c1ccccc1)c1nc(-c2ccc(OC)cc2)cs1` gave KCNQ2 block -5.9* and KCNQ2 pot -5.9.
For COc1ccc(C(=O)N/N=C(\C)CC(=O)NC2CCCCC2)c(OC)c1 the results were KCNQ2 block inactive and KCNQ2 pot 1.7.
CC(C)CN(C(=O)c1ccc([N+](=O)[O-])s1)c1c(N)n(Cc2ccccc2)c(=O)[nH]c1=O was read as KCNQ2 block inactive.
For CCN(CCCNC(=O)CCCN1C(=O)COc2ccc(C)cc21)c1cccc(C)c1 the results were KCNQ2 block -6.3* and KCNQ2 pot -6.3.
Screening COc1ccc(C(CNC(=O)COc2ccc(Cl)c(C)c2)N2CCCCC2)cc1 (centres undefined) returned KCNQ2 block -5.9* and KCNQ2 pot -5.9.
Screening O=C(CSCCOc1ccccc1)NCc1ccncc1 returned KCNQ2 block inactive.
CC(C)COc1ccc(C(=O)Nc2scc(-c3ccc(Cl)cc3Cl)c2C(N)=O)cc1 was read as KCNQ2 block -7.1* and KCNQ2 pot -7.1.
Screening COc1ccc(CCNC(C(=O)Nc2cc(C)cc(C)c2)c2ccccc2)cc1 (centres undefined) returned KCNQ2 block -8.1* and KCNQ2 pot -8.1.
Cc1ccc(Cn2ncc3c(N4CCN(Cc5ccc(Cl)cc5)CC4)ncnc32)cc1 was read as KCNQ2 block inactive.
CC(C)(C)N1CC(c2nc3ccccc3n2CCOc2ccccc2)CC1=O (centres undefined) was read as KCNQ2 block inactive and KCNQ2 pot 1.5.
Screening CC1(C(=O)OCC(=O)Nc2ccc3ccccc3c2)CC1(Cl)Cl (centres undefined) returned KCNQ2 block inactive and KCNQ2 pot 0.68.
COc1cccc(CN(C)C(=O)c2cc(S(=O)(=O)N3CCN(c4ccccc4)CC3)ccc2Cl)c1 was read as KCNQ2 block -5.6* and KCNQ2 pot -5.6.
For CC(C)c1ccc(NC(=O)C2CSC3(C)CCC(=O)N23)cc1 (centres undefined) the results were KCNQ2 block inactive and KCNQ2 pot 0.54.
Screening Cc1ccc(NC(=O)C2CCCO2)c(Br)c1 (centres undefined) returned KCNQ2 block inactive and KCNQ2 pot 0.13.
`O=C(O)CCC(=O)NNC(=O)CCC1CCCCC1` gave KCNQ2 block inactive and KCNQ2 pot 0.21.
